Tests used:
Experiment in all cases: PBM binding z-score (relative to random genomic background probes); higher = stronger binding; sequences stand for … in GC…GCGATTGACAGCGTAGAATGAAGG
[1] = system: FXR:RXRa (NR concentration 270 nM, RXRa partner concentration 90 nM)
How it was run: (§1)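 Antibodies against each partner of ligand-free nuclear receptor dimers (one per run) detected binding on custom Agilent 4×180K protein-binding microarrays after 1 h incubation. The double-stranded probes had 34-nt variable regions carrying direct-repeat seeds, single-nucleotide variants, half-site ablations and random human genomic background sequences. Binding z-scores, from regression-normalized fluorescence, use the random background probes as reference.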

[2] = system: LXRa:RXRa (NR concentration 270 nM, RXRa partner concentration 90 nM)
How it was run: as §1

[3] = system: LXRa homodimer (NR concentration 270 nM)
How it was run: as §1

[4] = system: LXRb:RXRa (NR concentration 270 nM, RXRa partner concentration 90 nM)
How it was run: as §1

[5] = system: LXRb homodimer (NR concentration 270 nM)
How it was run: as §1

[6] = system: PPARa:RXRa (NR concentration 270 nM, RXRa partner concentration 90 nM)
How it was run: as §1

[7] = system: PPARg:RXRa (NR concentration 180 nM, RXRa partner concentration 90 nM)
How it was run: as §1

[8] = system: PPARg:RXRa 270nM:90nM, anti-RXR (NR concentration 270 nM, RXRa partner concentration 90 nM)
How it was run: as §1

[9] = system: PPARg:RXRa 30nM:10nM, anti-RXR (NR concentration 30 nM, RXRa partner concentration 10 nM)
How it was run: as §1

[10] = system: PPARg:RXRa 90nM:30nM, anti-RXR (NR concentration 90 nM, RXRa partner concentration 30 nM)
How it was run: as §1

[11] = system: PPARg:RXRa DBDmut IVT, anti-RXR (DBD mutation: RXRa K156A/R161A, NR concentration 270 nM, RXRa partner concentration 90 nM)
How it was run: as §1

[12] = system: PPARg:RXRa IVT, anti-PPARg (NR concentration 270 nM, RXRa partner concentration 90 nM)
How it was run: as §1

[13] = system: PPARg DBDmut:RXRa IVT, anti-PPARg (DBD mutation: PPARg1 K132A/R137A, NR concentration 270 nM, RXRa partner concentration 90 nM)
How it was run: as §1

[14] = system: PPARg DBDmut IVT, anti-PPARg (DBD mutation: PPARg1 K132A/R137A, NR concentration 270 nM)
How it was run: as §1

[15] = system: PPARg homodimer (NR concentration 180 nM)
How it was run: as §1

[16] = system: PXR:RXRa (NR concentration 270 nM, RXRa partner concentration 90 nM)
How it was run: as §1

[17] = system: PXR homodimer (NR concentration 270 nM)
How it was run: as §1

[18] = system: RARa:RXR (NR concentration 270 nM, RXRa partner concentration 90 nM)
How it was run: as §1

[19] = system: RARa homodimer (NR concentration 270 nM)
How it was run: as §1

[20] = system: RARb:RXRa (NR concentration 270 nM, RXRa partner concentration 90 nM)
How it was run: as §1

Sequence	PBM binding z-score [1]	PBM binding z-score [2]	PBM binding z-score [3]	PBM binding z-score [4]	PBM binding z-score [5]	PBM binding z-score [6]	PBM binding z-score [7]	PBM binding z-score [8]	PBM binding z-score [9]	PBM binding z-score [10]	PBM binding z-score [11]	PBM binding z-score [12]	PBM binding z-score [13]	PBM binding z-score [14]	PBM binding z-score [15]	PBM binding z-score [16]	PBM binding z-score [17]	PBM binding z-score [18]	PBM binding z-score [19]	PBM binding z-score [20]
GCAGACAGGTGAAACGCAGGAAACTCAGGGTGGC	-0.517	-0.226	-0.695	-0.346	-1.08	0.952	0.592	-0.351	-0.59	-0.582	0.874	0.378	-0.857	-0.37	-0.537	-0.387	-0.338	-0.0101	-0.25	0.527
CCTGCTAGGTCAATGGTCAGATAAAGCAGCTCGC	2.9	2.29	0.316	1.61	-0.124	3.15	4.67	5.1	2.77	4.96	4.27	4	-0.328	-0.659	1.01	0.646	-0.497	1.44	0.218	3.65
ATAACGAGGGCACGCTGAGTTGATAGCAGAGTAG	0.657	1.11	-0.0272	0.34	0.00771	2.24	2.45	1.88	0.803	1.22	4.2	4.09	1.98	1.47	0.669	1.83	0.518	1.04	-0.277	2.61
CAAACTAGGTCAAAGGTCATAGTCGAGCCAACCA	7.9	6.85	5.6	6.78	2.18	7.62	14	11.2	12.9	13.1	8.7	9.39	3.36	4.08	5.55	7.06	1.04	8.82	2.53	5.59
CCAGACAGGCGAAAGGTAACTCAGTCTGGTACGC	-0.414	-0.478	-0.885	-0.448	-1.33	0.667	1.57	2.87	0.676	2.22	-0.357	-0.108	-0.986	-1.21	-0.19	-0.328	-0.718	-0.0922	-0.38	-0.0959
TGAATGAGGTTATAAGATCACGGAACGTTGCAAA	1.72	1.49	-0.0904	1.48	-0.205	3.21	2.15	2.44	1.12	2.05	0.939	2.19	1.02	1.32	0.335	1.43	0.182	2.09	0.409	1.5
AGAACGAGGGCGCGCTGAGTTGATAGCAGAGTAG	-0.365	-0.482	-0.786	-0.508	-1.21	0.138	0.362	-0.296	-0.293	-0.308	1.09	0.807	-0.354	-0.835	-0.746	0.224	-0.402	-0.0213	-1.26	0.529
CGAAGTAGGTCATTGACAGGACAGTGAATAGTAA	4.75	3.56	0.791	2.6	0.392	5.05	7.92	6.67	4.6	6.57	8.42	8.66	3.43	2.58	2.08	2.16	0.395	2.66	0.16	3.58
ATATGCAGGTTAAGGGTCATTCAGGTTGGTTCGC	5.08	4.8	3.05	4.56	1.17	5.84	9.18	7.85	8.36	8.7	3.94	5.19	0.744	1.06	2.9	5.48	1.82	6.03	1.71	3.6
CCGACTGGGGCAAAGGTTACTATACTCAGTACGA	1.1	1.13	0.145	1.83	-0.765	4.86	10.7	8.89	8.85	9.45	4.92	5.73	-0.179	-0.335	1.41	1.93	-0.04	3.21	-0.0301	1.86
CGAACTAGGTCATCCAGGACAGTCAATACATTGA	4.68	3.11	0.817	2.43	0.306	5.03	7.74	6.5	3.94	6.22	8.57	8.35	3.88	2.33	1.98	2.25	1.6	2.83	0.712	3.95
TAGCCTAGGTCAGAGCGGGCCAGTATACGCTATA	1.24	0.815	-0.692	0.501	-1.17	1.42	0.573	0.718	-0.359	0.201	0.635	1.65	-0.73	-0.204	0.133	0.376	-0.362	0.867	-1.12	2.85
CCTACCGGGCCAAGGTCATTGATCAGTCAAAGCA	3.14	3.01	1.23	2.66	-0.522	3.66	1.86	2.48	0.154	1.76	0.244	1.19	-0.794	-1.36	1.88	3.79	1.52	4	0.296	3.42
TAGCCTAGGTCATGCGGGCCAGTCTAGTGTCGGC	3.89	3.03	-0.0115	1.36	-0.0777	3.43	2	2.23	-0.051	0.877	1.3	2.93	0.182	0.146	0.871	1.4	-0.585	2.48	-0.19	3.86
